{"source": "the supplement of paper PMC11732987", "about": "“Enantioselective OTUD7B fragment discovery through chemoproteomics screening and high-throughput optimisation” (Communications Chemistry, 2025)", "assay_in_all_cases": "log2 ratio of Biotin-Ahx-Ub-VS probe labelling (fragment/DMSO); higher = less target engagement (more negative = stronger competition), active = hit call of the paper (q ≤ 0.05, log2 ratio ≤ -1)", "details_in_all_cases": "compound concentration: 200 uM; treatment time: 3 h", "key": {"OTUD6B": {"molecular_target": "T1, OTUD6B (UniProt Q8N6M0)", "T1 sequence (whole entry)": "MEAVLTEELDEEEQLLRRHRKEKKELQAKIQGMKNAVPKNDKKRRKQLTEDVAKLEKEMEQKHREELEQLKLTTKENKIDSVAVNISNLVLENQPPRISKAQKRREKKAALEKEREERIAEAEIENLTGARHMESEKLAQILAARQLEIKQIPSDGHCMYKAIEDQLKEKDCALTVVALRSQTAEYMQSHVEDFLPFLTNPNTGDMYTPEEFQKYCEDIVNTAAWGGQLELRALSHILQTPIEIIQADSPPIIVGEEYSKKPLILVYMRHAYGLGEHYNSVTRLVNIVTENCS", "outline": "(§1)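 Global-median-normalised Spectronaut label-free quantities were compared by unpaired t-test, and values are average log2 ratios of fragment over vehicle. Only proteins with ≥2 unique peptides were used. HEK293T lysate (495 µg per sample) was treated in triplicate with fragment at 200 µM or vehicle for 3 h and then with Biotin-Ahx-Ub-VS at 0.5 µM final for 1 h. Labelled DUBs were then NeutrAvidin-enriched, digested with LysC and trypsin, and run by diaPASEF LC-MS/MS.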"}, "OTUD7B": {"molecular_target": "T2, OTUD7B (UniProt Q6GQQ9)", "T2 sequence (whole entry)": "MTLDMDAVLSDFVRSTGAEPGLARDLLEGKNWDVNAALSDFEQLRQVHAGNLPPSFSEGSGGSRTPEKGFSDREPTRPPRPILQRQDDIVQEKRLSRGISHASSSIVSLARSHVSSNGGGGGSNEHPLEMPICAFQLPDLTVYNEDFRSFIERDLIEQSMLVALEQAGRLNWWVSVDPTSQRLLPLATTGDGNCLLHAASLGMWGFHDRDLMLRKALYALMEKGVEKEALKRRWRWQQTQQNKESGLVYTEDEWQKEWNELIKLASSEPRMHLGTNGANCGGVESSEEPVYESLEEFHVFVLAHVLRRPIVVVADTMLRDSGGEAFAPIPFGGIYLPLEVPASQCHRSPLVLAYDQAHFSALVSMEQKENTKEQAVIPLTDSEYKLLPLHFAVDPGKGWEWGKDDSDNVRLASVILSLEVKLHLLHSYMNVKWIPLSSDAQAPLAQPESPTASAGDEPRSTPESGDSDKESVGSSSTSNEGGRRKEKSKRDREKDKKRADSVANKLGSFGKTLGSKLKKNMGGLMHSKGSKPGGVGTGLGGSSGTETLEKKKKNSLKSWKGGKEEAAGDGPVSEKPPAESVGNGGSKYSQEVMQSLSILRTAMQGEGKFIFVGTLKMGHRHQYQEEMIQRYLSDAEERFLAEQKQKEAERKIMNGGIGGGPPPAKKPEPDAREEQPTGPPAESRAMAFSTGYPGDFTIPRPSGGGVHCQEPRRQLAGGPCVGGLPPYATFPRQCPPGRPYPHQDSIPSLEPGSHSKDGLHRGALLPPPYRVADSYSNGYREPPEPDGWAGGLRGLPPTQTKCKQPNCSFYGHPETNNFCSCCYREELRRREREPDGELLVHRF", "outline": "as §1"}, "PRPF8": {"molecular_target": "PRPF8 (UniProt Q6P2Q9)", "outline": "as §1"}, "PSMD7": {"molecular_target": "T3, PSMD7 (UniProt P51665)", "T3 sequence (whole entry)": "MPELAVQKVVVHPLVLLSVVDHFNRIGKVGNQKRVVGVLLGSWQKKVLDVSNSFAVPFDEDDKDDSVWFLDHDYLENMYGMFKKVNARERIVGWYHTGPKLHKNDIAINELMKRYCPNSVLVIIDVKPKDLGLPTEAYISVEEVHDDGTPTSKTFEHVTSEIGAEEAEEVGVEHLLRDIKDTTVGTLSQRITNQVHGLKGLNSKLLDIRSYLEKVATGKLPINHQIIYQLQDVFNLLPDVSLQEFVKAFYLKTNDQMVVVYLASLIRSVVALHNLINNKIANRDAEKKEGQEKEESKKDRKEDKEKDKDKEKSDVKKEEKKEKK", "outline": "as §1"}, "UCHL1": {"molecular_target": "UCHL1 (UniProt P09936)", "sequence (P09936 whole entry, looked up)": "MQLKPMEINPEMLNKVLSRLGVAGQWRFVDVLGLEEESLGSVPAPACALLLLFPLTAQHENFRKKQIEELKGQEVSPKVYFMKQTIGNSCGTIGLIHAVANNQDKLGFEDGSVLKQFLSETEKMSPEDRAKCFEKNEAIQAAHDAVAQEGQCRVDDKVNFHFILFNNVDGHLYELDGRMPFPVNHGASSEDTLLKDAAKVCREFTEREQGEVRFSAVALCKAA", "outline": "as §1"}, "UCHL3": {"molecular_target": "T4, UCHL3 (UniProt P15374)", "T4 sequence (whole entry)": "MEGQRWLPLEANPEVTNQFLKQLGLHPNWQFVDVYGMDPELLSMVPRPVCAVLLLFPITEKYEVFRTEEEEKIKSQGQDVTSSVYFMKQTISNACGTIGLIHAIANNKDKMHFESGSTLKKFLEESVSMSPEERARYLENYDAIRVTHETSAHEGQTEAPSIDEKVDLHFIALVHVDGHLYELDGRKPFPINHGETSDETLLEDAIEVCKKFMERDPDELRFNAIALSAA", "outline": "as §1"}, "UCHL5": {"molecular_target": "T5, UCHL5 (UniProt Q9Y5K5)", "T5 sequence (whole entry)": "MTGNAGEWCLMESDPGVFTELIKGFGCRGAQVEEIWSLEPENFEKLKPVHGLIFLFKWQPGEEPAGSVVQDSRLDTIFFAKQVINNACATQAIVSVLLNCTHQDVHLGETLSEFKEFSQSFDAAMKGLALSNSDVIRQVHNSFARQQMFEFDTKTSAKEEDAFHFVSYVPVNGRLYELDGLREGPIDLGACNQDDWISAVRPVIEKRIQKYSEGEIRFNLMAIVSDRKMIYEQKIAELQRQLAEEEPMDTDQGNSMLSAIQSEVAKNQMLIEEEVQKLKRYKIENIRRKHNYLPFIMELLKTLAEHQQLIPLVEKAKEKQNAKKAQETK", "outline": "as §1"}, "USP10": {"molecular_target": "USP10 (UniProt Q14694)", "sequence (Q14694 whole entry)": "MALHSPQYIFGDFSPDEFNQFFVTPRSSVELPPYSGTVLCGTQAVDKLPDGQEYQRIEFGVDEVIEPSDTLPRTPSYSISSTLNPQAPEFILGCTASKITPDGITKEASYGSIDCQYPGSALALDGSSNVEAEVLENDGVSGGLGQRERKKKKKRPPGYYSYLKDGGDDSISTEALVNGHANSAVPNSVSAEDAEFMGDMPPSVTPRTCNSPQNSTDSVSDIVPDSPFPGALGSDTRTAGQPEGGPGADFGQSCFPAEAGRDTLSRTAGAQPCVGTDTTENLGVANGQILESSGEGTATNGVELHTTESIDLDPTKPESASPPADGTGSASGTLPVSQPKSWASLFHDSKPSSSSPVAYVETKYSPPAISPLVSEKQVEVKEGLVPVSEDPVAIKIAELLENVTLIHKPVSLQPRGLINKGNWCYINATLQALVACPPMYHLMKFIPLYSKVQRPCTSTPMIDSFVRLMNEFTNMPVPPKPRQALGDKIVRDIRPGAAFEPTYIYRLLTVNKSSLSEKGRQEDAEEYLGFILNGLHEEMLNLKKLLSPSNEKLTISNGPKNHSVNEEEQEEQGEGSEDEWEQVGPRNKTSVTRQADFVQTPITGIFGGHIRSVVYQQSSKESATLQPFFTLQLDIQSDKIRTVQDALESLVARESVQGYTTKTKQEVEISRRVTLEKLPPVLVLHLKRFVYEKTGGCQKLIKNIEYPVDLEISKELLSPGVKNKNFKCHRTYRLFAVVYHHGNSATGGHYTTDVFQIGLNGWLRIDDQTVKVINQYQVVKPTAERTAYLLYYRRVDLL", "outline": "as §1"}, "USP15": {"molecular_target": "T6, USP15 (UniProt Q9Y4E8)", "T6 sequence (whole entry)": "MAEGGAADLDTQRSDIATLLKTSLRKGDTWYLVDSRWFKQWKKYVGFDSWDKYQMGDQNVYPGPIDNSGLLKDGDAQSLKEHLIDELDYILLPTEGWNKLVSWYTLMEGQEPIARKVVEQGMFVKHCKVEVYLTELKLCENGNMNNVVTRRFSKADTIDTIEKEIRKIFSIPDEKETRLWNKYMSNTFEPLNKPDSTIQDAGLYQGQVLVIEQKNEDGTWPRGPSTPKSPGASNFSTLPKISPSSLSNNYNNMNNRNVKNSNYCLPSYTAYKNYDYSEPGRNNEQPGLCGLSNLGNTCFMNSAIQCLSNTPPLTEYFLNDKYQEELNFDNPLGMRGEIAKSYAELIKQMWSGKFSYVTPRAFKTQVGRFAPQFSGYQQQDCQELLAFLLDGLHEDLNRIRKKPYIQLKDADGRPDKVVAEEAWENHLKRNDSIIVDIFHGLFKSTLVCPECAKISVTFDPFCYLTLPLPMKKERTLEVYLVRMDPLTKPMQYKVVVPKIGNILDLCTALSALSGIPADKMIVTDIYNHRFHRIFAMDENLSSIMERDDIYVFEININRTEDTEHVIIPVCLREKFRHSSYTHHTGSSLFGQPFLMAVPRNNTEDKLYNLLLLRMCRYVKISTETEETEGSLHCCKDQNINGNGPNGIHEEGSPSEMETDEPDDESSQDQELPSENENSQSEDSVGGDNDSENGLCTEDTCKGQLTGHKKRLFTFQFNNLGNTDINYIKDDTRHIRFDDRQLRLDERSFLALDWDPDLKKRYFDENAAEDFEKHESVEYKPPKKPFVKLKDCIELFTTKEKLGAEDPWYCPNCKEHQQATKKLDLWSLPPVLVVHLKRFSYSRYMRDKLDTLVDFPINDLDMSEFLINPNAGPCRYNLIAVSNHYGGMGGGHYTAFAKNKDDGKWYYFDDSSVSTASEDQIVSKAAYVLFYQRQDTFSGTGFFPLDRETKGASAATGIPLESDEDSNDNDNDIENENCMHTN", "outline": "as §1"}}, "note": "Values without a mark were called inactive."}
{"smiles": "O=C(CCl)Nc1ccc(N2CCCC2=O)cc1", "values": [{"measurement": "log2 ratio of Biotin-Ahx-Ub-VS probe labelling", "setting": "OTUD6B", "result": 0.116}, {"measurement": "log2 ratio of Biotin-Ahx-Ub-VS probe labelling", "setting": "OTUD7B", "result": -0.359}, {"measurement": "log2 ratio of Biotin-Ahx-Ub-VS probe labelling", "setting": "PRPF8", "result": 0.162}, {"measurement": "log2 ratio of Biotin-Ahx-Ub-VS probe labelling", "setting": "PSMD7", "result": -0.145}, {"measurement": "log2 ratio of Biotin-Ahx-Ub-VS probe labelling", "setting": "UCHL1", "result": "-1.1 (active)"}, {"measurement": "log2 ratio of Biotin-Ahx-Ub-VS probe labelling", "setting": "UCHL3", "result": 0.206}, {"measurement": "log2 ratio of Biotin-Ahx-Ub-VS probe labelling", "setting": "UCHL5", "result": -0.098}, {"measurement": "log2 ratio of Biotin-Ahx-Ub-VS probe labelling", "setting": "USP10", "result": -0.0139}, {"measurement": "log2 ratio of Biotin-Ahx-Ub-VS probe labelling", "setting": "USP15", "result": 0.104}]}
